Results taken from the supplement of paper PMC3334620.
The full ranking holds about 33,000 sequences; the median of “E-score (-0.5 to 0.5)” is about -0.054, and the highest 2% start at about 0.39. This excerpt belongs to a sample that is enriched for the highest values.

The sequences below were run against Ylr278c (UniProt Q05854) (assay: PBM E-score (8-mer binding enrichment) (E-score (-0.5 to 0.5)); higher = stronger / more preferred TF binding). Conditions: protein concentration: 200 nM; construct: GST-DNA-binding domain.
UniProt Q05854, sequence (Q05854 whole entry, the tested form may be a part): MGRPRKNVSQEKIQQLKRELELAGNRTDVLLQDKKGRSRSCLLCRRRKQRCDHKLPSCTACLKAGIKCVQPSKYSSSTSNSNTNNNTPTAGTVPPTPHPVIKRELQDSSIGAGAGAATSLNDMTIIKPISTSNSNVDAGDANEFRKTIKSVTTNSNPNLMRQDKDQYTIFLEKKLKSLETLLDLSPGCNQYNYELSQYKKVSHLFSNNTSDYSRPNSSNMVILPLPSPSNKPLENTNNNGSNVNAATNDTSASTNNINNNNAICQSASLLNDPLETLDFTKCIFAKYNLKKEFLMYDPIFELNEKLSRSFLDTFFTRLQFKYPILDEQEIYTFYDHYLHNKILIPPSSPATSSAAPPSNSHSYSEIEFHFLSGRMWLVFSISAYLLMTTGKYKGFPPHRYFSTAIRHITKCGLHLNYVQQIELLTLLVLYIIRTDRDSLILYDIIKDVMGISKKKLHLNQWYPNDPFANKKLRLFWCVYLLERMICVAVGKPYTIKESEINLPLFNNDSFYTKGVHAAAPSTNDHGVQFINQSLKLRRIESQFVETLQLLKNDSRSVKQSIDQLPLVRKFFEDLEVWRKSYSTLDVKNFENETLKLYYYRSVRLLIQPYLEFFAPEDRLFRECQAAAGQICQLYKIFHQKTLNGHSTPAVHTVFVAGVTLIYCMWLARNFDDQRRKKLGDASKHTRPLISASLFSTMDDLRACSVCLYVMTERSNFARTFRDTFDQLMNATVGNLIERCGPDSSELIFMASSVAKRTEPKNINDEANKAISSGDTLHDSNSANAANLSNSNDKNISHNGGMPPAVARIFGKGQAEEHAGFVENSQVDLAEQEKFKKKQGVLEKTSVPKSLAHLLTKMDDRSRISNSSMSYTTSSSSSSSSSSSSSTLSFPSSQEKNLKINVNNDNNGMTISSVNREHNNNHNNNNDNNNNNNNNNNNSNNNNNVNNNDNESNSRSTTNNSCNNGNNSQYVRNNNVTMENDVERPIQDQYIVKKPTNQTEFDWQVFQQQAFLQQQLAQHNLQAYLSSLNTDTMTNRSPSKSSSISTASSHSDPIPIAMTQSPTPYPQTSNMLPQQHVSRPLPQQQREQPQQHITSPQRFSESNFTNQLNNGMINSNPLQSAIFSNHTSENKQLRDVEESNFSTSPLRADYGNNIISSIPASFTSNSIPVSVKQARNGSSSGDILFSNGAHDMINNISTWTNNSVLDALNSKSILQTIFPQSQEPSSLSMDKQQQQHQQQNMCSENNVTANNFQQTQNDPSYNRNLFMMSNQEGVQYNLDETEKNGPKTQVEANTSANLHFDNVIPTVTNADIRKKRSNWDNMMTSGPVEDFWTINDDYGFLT
How it was run: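 Universal all-10-mer Agilent arrays, fresh or stripped once, were converted to double-stranded form by primer extension. GST-tagged yeast transcription factors from PURExpress in vitro transcription/translation, full-length or DNA-binding domain only, were applied at about 100-200 nM and detected with fluorescent anti-GST. After masliner normalisation, the Universal PBM Analysis Suite scored each ungapped eight-base word together with its reverse complement by E-score.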
For ACACGGAT, the “PBM E-score” value was 0.199.
In the case of AGGAACTA, the “PBM E-score” value is reported as -0.0554.
With AACTCCGT the “PBM E-score” value was 0.486.
For GTCACCCA, the “PBM E-score” value was -0.109.
For AGTCGGAC, the “PBM E-score” value was 0.366.
For AGAGTCAC, the “PBM E-score” value was -0.333.
AGCGTCTC was tested, and the “PBM E-score” value was 0.0181.
With CCGGGGAA the “PBM E-score” value was 0.399.
For AAAGGCCG, the “PBM E-score” value was 0.37.
AGACCGAT was tested, and the “PBM E-score” value was 0.163.
In the case of CAGGAACG, the “PBM E-score” value is reported as -0.153.
CGATTTTC was tested, and the “PBM E-score” value was 0.153.
In the case of ACCGGACT, the “PBM E-score” value is reported as 0.443.
AGAAGTCA was tested, and the “PBM E-score” value was -0.0826.
In the case of CCCGGTAG, the “PBM E-score” value is reported as 0.252.
For GAGTGAGC, the “PBM E-score” value was -0.125.
In the case of ATTCCGCA, the “PBM E-score” value is reported as 0.356.
With CCAGTCCC the “PBM E-score” value was -0.0319.
For GCGCGCAA, the “PBM E-score” value was 0.219.
With ATAAGTAA the “PBM E-score” value was 0.0323.
With CTGGAAAA the “PBM E-score” value was -0.00229.
In the case of CGACTTAG, the “PBM E-score” value is reported as -0.168.
For CGAAAGTA, the “PBM E-score” value was 0.00237.
In the case of ATCGCCAC, the “PBM E-score” value is reported as -0.0201.
AGGCGGAA was tested, and the “PBM E-score” value was 0.304.
AGGCGGAT was tested, and the “PBM E-score” value was 0.237.
With GTACCGGA the “PBM E-score” value was 0.415.
ACTGAGGC was tested, and the “PBM E-score” value was 0.105.
AGGCTCCC was tested, and the “PBM E-score” value was -0.0902.
For CCTCGACG, the “PBM E-score” value was -0.00055.
For ATCTCCCC, the “PBM E-score” value was -0.00596.
For GTCGGGAA, the “PBM E-score” value was 0.201.
CATTTCCG was tested, and the “PBM E-score” value was 0.406.
In the case of ATTCCGCG, the “PBM E-score” value is reported as 0.439.
ATCGGACA was tested, and the “PBM E-score” value was 0.419.
With ATTTCCAG the “PBM E-score” value was 0.0814.
ATCGCCAT was tested, and the “PBM E-score” value was -0.0309.
With GCTTTTGA the “PBM E-score” value was -0.0305.
CGTTTTGA was tested, and the “PBM E-score” value was -0.142.
With GTGCCGTA the “PBM E-score” value was 0.0749.
For AATCCGGC, the “PBM E-score” value was 0.425.
CGGAGGTA was tested, and the “PBM E-score” value was 0.426.
GCGTCCGA was tested, and the “PBM E-score” value was 0.292.
With GGGAGCTA the “PBM E-score” value was -0.0279.
With CTCCCCGC the “PBM E-score” value was 0.288.
AGAACTCC was tested, and the “PBM E-score” value was 0.276.
In the case of CGGAACAG, the “PBM E-score” value is reported as 0.388.
For GTGCTCCA, the “PBM E-score” value was -0.118.
CAACCCGG was tested, and the “PBM E-score” value was 0.229.
ATAGTCTA was tested, and the “PBM E-score” value was -0.141.
With TCACCGAA the “PBM E-score” value was 0.178.
For AATGCTTC, the “PBM E-score” value was 0.0555.
For GAATCCGC, the “PBM E-score” value was 0.259.
With ACTCCAGA the “PBM E-score” value was -0.112.
For CTGGAGCC, the “PBM E-score” value was 0.0766.
With GCCGGAAA the “PBM E-score” value was 0.428.
In the case of GGGACTAA, the “PBM E-score” value is reported as -0.0466.
CCACTCCC was tested, and the “PBM E-score” value was 0.0826.
With AAAATGGT the “PBM E-score” value was 0.184.
With ACAGTGAG the “PBM E-score” value was -0.301.
CACCGGTC was tested, and the “PBM E-score” value was 0.183.
For AGGAGCGC, the “PBM E-score” value was -0.0703.
For GTCCGTAA, the “PBM E-score” value was 0.331.
ACCCCCGC was tested, and the “PBM E-score” value was 0.266.
With TACCCGGA the “PBM E-score” value was 0.395.
For ACCTAACC, the “PBM E-score” value was 0.0688.
With CGACCCCG the “PBM E-score” value was 0.247.
For AAACCCGA, the “PBM E-score” value was 0.384.
With GTTCGCAA the “PBM E-score” value was -0.0313.
With AATATCTC the “PBM E-score” value was 0.0682.
CGCCGGAG was tested, and the “PBM E-score” value was 0.459.
In the case of CATCCGCA, the “PBM E-score” value is reported as 0.191.
For GACGCGGC, the “PBM E-score” value was 0.079.
In the case of AACTTGTC, the “PBM E-score” value is reported as 0.0361.
ATATCTCA was tested, and the “PBM E-score” value was 0.0231.
For GCCGGAAC, the “PBM E-score” value was 0.432.
With ATACGGAC the “PBM E-score” value was 0.242.
GAGGATAC was tested, and the “PBM E-score” value was -0.125.
For TCCCGGGA, the “PBM E-score” value was 0.398.
GATTCCGA was tested, and the “PBM E-score” value was 0.413.
With ACTCCTGA the “PBM E-score” value was 0.0258.
For CAGGTCAG, the “PBM E-score” value was -0.0413.
For ACCTCCGT, the “PBM E-score” value was 0.383.
For AAGGAGAA, the “PBM E-score” value was -0.0157.
In the case of GCAAGTGC, the “PBM E-score” value is reported as -0.274.
With GTCCCGGA the “PBM E-score” value was 0.439.
In the case of ACGGAACA, the “PBM E-score” value is reported as 0.27.
For GGCTCGGA, the “PBM E-score” value was 0.38.
In the case of AATGGTAA, the “PBM E-score” value is reported as 0.0806.
In the case of GGTGCTAC, the “PBM E-score” value is reported as -0.0466.
In the case of GGCGGACC, the “PBM E-score” value is reported as 0.413.
For GCGGAATA, the “PBM E-score” value was 0.396.
With CAGGCCGG the “PBM E-score” value was 0.176.
With AGAGATAG the “PBM E-score” value was -0.0754.
CACCGGGC was tested, and the “PBM E-score” value was 0.304.
TTCGAAAA was tested, and the “PBM E-score” value was 0.0013.
In the case of GAGCGGAC, the “PBM E-score” value is reported as 0.321.
In the case of AAAAGCCC, the “PBM E-score” value is reported as 0.151.
For CATCCCCA, the “PBM E-score” value was -0.109.
CTTTCGGC was tested, and the “PBM E-score” value was 0.239.
For AGGAATAC, the “PBM E-score” value was -0.0793.
With AGCTCGGA the “PBM E-score” value was 0.322.
For CGGCGGAA, the “PBM E-score” value was 0.438.
In the case of AATTCCGC, the “PBM E-score” value is reported as 0.456.
For AGCGGACC, the “PBM E-score” value was 0.252.
In the case of CGAAAGGC, the “PBM E-score” value is reported as 0.0796.
In the case of GCCGATAA, the “PBM E-score” value is reported as 0.301.
With CCTCAAAG the “PBM E-score” value was -0.271.
In the case of CCGTTGAC, the “PBM E-score” value is reported as 0.0534.
With GCGGTGTA the “PBM E-score” value was 0.132.
For AGGACATC, the “PBM E-score” value was 0.0899.
GTAGGGCA was tested, and the “PBM E-score” value was -0.038.
AATTCCGT was tested, and the “PBM E-score” value was 0.441.
For AAGTGGGG, the “PBM E-score” value was 0.0493.
For ATGCGATA, the “PBM E-score” value was -0.0857.
In the case of ACGTAGAC, the “PBM E-score” value is reported as -0.244.
For AGCGGATA, the “PBM E-score” value was 0.287.
For AACCCCGT, the “PBM E-score” value was 0.381.
In the case of AGTTGCCG, the “PBM E-score” value is reported as 0.171.
In the case of ATCTTCGG, the “PBM E-score” value is reported as 0.303.
With AAGCGTCT the “PBM E-score” value was -0.176.
AGGCTCCG was tested, and the “PBM E-score” value was 0.39.
ACTGCCCA was tested, and the “PBM E-score” value was -0.151.
For CGGATCCG, the “PBM E-score” value was 0.438.
CACTCCAA was tested, and the “PBM E-score” value was 0.031.
In the case of GGCGGATA, the “PBM E-score” value is reported as 0.293.
With AAATCTGT the “PBM E-score” value was -0.0526.
ACGATGGC was tested, and the “PBM E-score” value was -0.144.
For AGCCCATG, the “PBM E-score” value was -0.131.
With GCCCCGGA the “PBM E-score” value was 0.439.
In the case of CGGAGCCG, the “PBM E-score” value is reported as 0.427.
ATGGAGTC was tested, and the “PBM E-score” value was 0.0654.
In the case of CAGGTCCG, the “PBM E-score” value is reported as 0.353.
In the case of ACCCGGGA, the “PBM E-score” value is reported as 0.307.
In the case of CACCTCCC, the “PBM E-score” value is reported as -0.129.
For GCGGGACC, the “PBM E-score” value was 0.216.
For CACCCCCG, the “PBM E-score” value was 0.145.
In the case of CGACCGGC, the “PBM E-score” value is reported as 0.248.
With ATGTTGCC the “PBM E-score” value was -0.036.
In the case of ATCGGACC, the “PBM E-score” value is reported as 0.412.
In the case of ATTGTCCC, the “PBM E-score” value is reported as 0.0603.
TCCGGGAA was tested, and the “PBM E-score” value was 0.419.
For AATCGGTG, the “PBM E-score” value was 0.126.
With GCTCCGAA the “PBM E-score” value was 0.464.
With CGCTCGGA the “PBM E-score” value was 0.408.
In the case of GTACTAGA, the “PBM E-score” value is reported as -0.178.
GGGACATA was tested, and the “PBM E-score” value was 0.0665.
In the case of CCGCTCCG, the “PBM E-score” value is reported as 0.444.
In the case of CCTTCGAG, the “PBM E-score” value is reported as -0.0791.
For ACGGAATC, the “PBM E-score” value was 0.32.
In the case of AACCCGGT, the “PBM E-score” value is reported as 0.304.
AACTGCGA was tested, and the “PBM E-score” value was 0.148.
For CCATCGGG, the “PBM E-score” value was 0.259.
With GTCCGTGA the “PBM E-score” value was 0.278.
For GAAGCCAA, the “PBM E-score” value was 0.0199.
GTCCGCAA was tested, and the “PBM E-score” value was 0.334.
AGTCCGGG was tested, and the “PBM E-score” value was 0.44.
For ACCATAGA, the “PBM E-score” value was 0.00619.
In the case of AGGAAATA, the “PBM E-score” value is reported as 0.0859.
GTCAGGAC was tested, and the “PBM E-score” value was -0.266.
With AAAAGGTG the “PBM E-score” value was -0.196.
With ACATCCGA the “PBM E-score” value was 0.356.
In the case of CTCGGACA, the “PBM E-score” value is reported as 0.435.
In the case of AGCCGGTC, the “PBM E-score” value is reported as 0.134.
With ATTCGCTA the “PBM E-score” value was -0.0743.
For ACGTACTG, the “PBM E-score” value was -0.138.
In the case of AATCTATG, the “PBM E-score” value is reported as -0.0536.
GGTGTGAC was tested, and the “PBM E-score” value was -0.172.
With ATCCGGTG the “PBM E-score” value was 0.408.
With GCCGGCAA the “PBM E-score” value was 0.391.
For TGTCCAAA, the “PBM E-score” value was -0.0727.
With ACCGCGGG the “PBM E-score” value was 0.299.
